Experimental findings from ChEMBL document CHEMBL3988442, “University of Dundee, Small-Polar-MMV Screening Library” (2021) are described below.

Out of some 48,000 compounds screened, about 13,000 (27%) showed an effect of 50% or more. The list shows a part of the results.

The subject of this test is Wolbachia pipientis. Kind of test: Anti-Wolbachia Cell-Based Screen. The format is functional. Also noted: scale not given: in the data most compounds retested in dose-response had high values. Particulars: 5 µM.
As for `CC(Cn1ccnc1)NS(=O)(=O)Cc1ccc(F)cc1` (centres undefined), the “Percent Effect” value is listed as -3.68%. The figure for `CC(C)(C)c1cnc(CN2C(=O)CC3(CCSC3)C2=O)o1` (centres undefined) is -9.013%.

Take `Cc1cccc(-c2nc(C)nn2CN2CCN(c3ncccn3)CC2)c1`: the “Percent Effect” value is -20.31%. The figure for `O=C(NCCN1CCCC1)c1cc2c(s1)CCN2C(=O)c1ccccc1` is 91.37%. The figure for `Cc1ccccc1C(=O)N1CC[C@H](O)[C@@H](N2CCOCC2)CC1` is 126.5%; for `COc1cc(OC)cc(C(=O)NCCCNc2ncccn2)c1` it is 15.23%. For `Cc1cc(CN(C)C(=O)c2cccc(N3CCCC3=O)c2)no1`, the “Percent Effect” value is reported as 3.879%.

In the case of `CC(C)C(NC(N)=O)C(=O)N1CCN(c2ccccc2Cl)C(=O)C1` (centres undefined), the “Percent Effect” value is 3.196%. The value for `COc1cc(C2(C(=O)NC3CCC4(CC3)OCCO4)CC2)ccc1C` was 0.5256%; that for `COCCCNc1c(-c2ccc(C)cc2)c(=O)c1=O` was 103%. The figure for `CN(C)CCOCC1CN(Cc2ccsc2)Cc2nnn(C)c21.O=C(O)C(F)(F)F.O=C(O)C(F)(F)F` (centres undefined) is 121.1%; for `Oc1nc(C2CCN(Cc3ccccn3)CC2)cc2ccccc12` it is 103.3%. The figure for `Cc1noc(C2CCC3(CCN(C(=O)c4c(C)noc4C)CC3)O2)n1` (centres undefined) is -1.941%. Turning to `CC(=O)NCCNC(=O)c1cnc(-c2ccccc2)nc1`, the “Percent Effect” value is on record as -5.417%. The figure for `CC(C)c1ccc(C(CN)N2CCc3sccc3C2)cc1` (centres undefined) is 134.3%; for `Cc1oncc1S(=O)(=O)N1CCCC(C)(Cc2ccc3c(c2)OCO3)C1` (centres undefined) it is -3.14%; for `CCN1CC2(CCC1=O)CCN(C(=O)c1ccc(Cl)cc1O)CC2` it is -7.361%. Regarding `Cc1nc(CN2CC(CO)Oc3ccccc32)sc1C` (centres undefined), the “Percent Effect” value is listed as -1.227%. The value for `COc1cccc(C(O)CN2CCN(C(=O)c3ccsc3)CC2)c1` (centres undefined) was 4.323%. `O=C(O)C(F)(F)F.c1cnc(N2CCO[C@H]3CN(CC4CCC4)C[C@H]32)cn1`: the “Percent Effect” value amounted to 107.5%. With `Cc1ccc(CN2Cc3nnn(C)c3C(COCCN(C)C)C2)s1.O=C(O)C(F)(F)F.O=C(O)C(F)(F)F` (centres undefined), the “Percent Effect” value came out at 3.026%. The value for `c1ccc(-n2ccc(CN3CCCC3Cn3cncn3)n2)cc1` (centres undefined) was 128.5%; that for `CC(c1nc(-c2ccccc2)no1)N1CC(n2cccn2)C1` (centres undefined) was -11.21%; that for `COc1cc(C(=O)NS(=O)(=O)c2cccc(C#N)c2)ccc1C` was 0.1033%.

Consider `CN(Cc1ccco1)C1CCC12CCN(C(=O)c1ccnnc1)CC2.O=C(O)C(F)(F)F` (centres undefined), for which the “Percent Effect” value is on record as -20.01%. `CCOCC1CN(CCOc2ccc(Cl)cc2)Cc2c1cnn2C.O=C(O)C(F)(F)F.O=C(O)C(F)(F)F` (centres undefined): the “Percent Effect” value was -5.642%. As for `c1ccc(CCN2CCCC2c2ccnc(Nc3ncccn3)n2)cc1` (centres undefined), the “Percent Effect” value was 212.6%.

As for `CSc1cccc(CNC(=O)C2CC(=O)N(CCN(C)C)C2)c1` (centres undefined), the “Percent Effect” value was found to be 8.737%. The value for `c1ccc2oc(CN3CCCCC3Cn3cncn3)nc2c1` (centres undefined) was 109.3%; that for `O=C(CCN1CCCCO1)NCCSc1cnn[nH]1` was -10.06%; that for `Cc1nc(CN(C)C2CCN(Cc3ccc4c(c3)OCCO4)C2)no1` (centres undefined) was -0.871%. `COCc1cc(CC2(NC3CCCCC3)COC2)no1`: the “Percent Effect” value is recorded as 18.94%.

Consider `CN(C)C(=O)CCNC(=O)c1cnc(-c2ccccc2)nc1`, for which the “Percent Effect” value stood at -4.598%. As for `CCOCCNC(=O)c1cnc(Sc2nccn2C)c(Cl)c1`, the “Percent Effect” value came to 13.89%. Regarding `Cc1nnc(CCNC(=O)Nc2ccc(S(C)(=O)=O)cc2)[nH]1`, the “Percent Effect” value is recorded as -1.089%. In the case of `Cc1noc(C)c1CN1CCOCC12CCN(c1ncccn1)CC2.O=C(O)C(F)(F)F`, the “Percent Effect” value is on record as 113.5%. On to `Cc1n[nH]c(C)c1CN(C)C(C(=O)O)c1ccc2c(c1)OCO2` (centres undefined), for which the “Percent Effect” value worked out at 109.5%. As for `NC(=O)CCSCc1ccc(Br)c(F)c1`, the “Percent Effect” value is -4.384%. The figure for `Cc1nc(CN(C)C2CCN(Cc3cccc(F)c3)C2)no1` (centres undefined) is 130.9%; for `CN(C)C(=O)[C@@H]1CCO[C@@H]2CCN(CCOCc3ccccc3)C[C@H]21.O=C(O)C(F)(F)F` it is 110%; for `COCc1nn(CC2CC2)c2c1CN(Cc1cccs1)CC2.O=C(O)C(F)(F)F` it is -6.214%.

As for `Cn1ccnc1C(=O)NCc1cnc2n1CCN(CC1CC1)CC2.O=C(O)C(F)(F)F.O=C(O)C(F)(F)F`, the “Percent Effect” value is given as 88.03%. Take `c1ccc(COCCN2CCc3[nH]cnc3C2c2ccoc2)cc1` (centres undefined): the “Percent Effect” value is on record as 3.153%. The value for `Cn1c2ccccc2c2ncn(CCCN3CCOCC3)c(=O)c21` was 106.3%. The figure for `Cc1nc(CN2CCN(C(=O)c3cc(C4CC4)on3)CC2)cs1` is -4.93%; for `Cn1cc(C(=O)N2CCC(c3cc(CCO)n(C)n3)C2)cn1` (centres undefined) it is 181.5%; for `CCN1CC(Oc2ccc(Cl)cc2)=NC(SCC(=O)c2ccccc2)=N1` it is 3.791%.

`CN1CCCC2(CCN(C(=O)Cn3ncc4ccccc4c3=O)C2)C1=O` (centres undefined): the “Percent Effect” value is recorded as 88.86%. Take `Cc1noc(C2CCC3(CCN(C(=O)c4sccc4C)CC3)O2)n1` (centres undefined): the “Percent Effect” value stood at 105.9%. On to `CCn1c(CN2CCCC2)nnc1C1CCN(Cc2ccccn2)CC1`, for which the “Percent Effect” value amounted to -10.72%.

For `Cc1cc(O)nc(C2CCCN(Cc3ccncc3)C2)n1` (centres undefined), the “Percent Effect” value is -8.016%. With `N#Cc1ccc(CNC(=O)NCCC(=O)NC2CCCC2)c(F)c1`, the “Percent Effect” value is recorded as 1.823%. With `Cc1nnc(CNC(=O)[C@@H]2C[C@H](NC(=O)C(C)(C)C)CN2C)[nH]1`, the “Percent Effect” value is listed as -6.748%. The value for `O=C(O)c1cc(NS(=O)(=O)c2cccc(Cl)c2F)ccc1Cl` was -8.503%; that for `CCC(Nc1nnnn1-c1ccccc1)C(=O)Nc1nc(C)cs1` (centres undefined) was 23.33%. Take `CCc1nc(C)c([C@H]2CN(C)C[C@@H]2C(=O)Nc2ccc(OC)nc2)[nH]1`: the “Percent Effect” value came to 6.695%. For the molecule `Cc1noc(C2CCCN(C(=O)c3ccc(Cl)cc3F)C2)n1` (centres undefined), the “Percent Effect” value is -0.5657%. Turning to `Cc1nccn1-c1ccc(N2CCC(NC(C)C(C)C)CC2)cc1` (centres undefined), the “Percent Effect” value was 16.28%. As to `CC(C(N)=O)N1CCc2onc(-c3cccc(F)c3)c2C1` (centres undefined), the “Percent Effect” value is reported as 31.58%. The figure for `Cc1cnn(CCNCc2nc(-c3ccsc3)oc2C)c1` is -10.22%. The figure for `CC(Cn1cccn1)NCc1csc(-c2ccccc2)n1` (centres undefined) is 5.94%; for `CN(Cc1ccccc1)C(=O)c1cc2c(c(S(N)(=O)=O)c1)CCC2` it is -0.2198%. With `CN(C)C(=O)N1CCc2ccc(=O)[nH]c2CC1`, the “Percent Effect” value is given as -8.1%. The figure for `CS(=O)(=O)NCC1CCCN(C(=O)Nc2ccccc2F)C1` (centres undefined) is 119.4%; for `Cc1cccc(NC2CCN(C(=O)Nc3cccc4[nH]ccc34)CC2)n1` it is -4.499%; for `Cc1ccc(CN2CCC3(CC2)C(=O)N(CC(C)C)CCN3C)s1.O=C(O)C(F)(F)F.O=C(O)C(F)(F)F` it is 102.6%. The figure for `CC(C)c1nnc(CN(C)C(c2ccccc2)c2ccc(F)cc2)o1` (centres undefined) is 6.032%. In the case of `COC(=O)c1ccc(CN2CCC(c3noc(C)n3)CC2)s1`, the “Percent Effect” value is reported as 44.67%. For the molecule `O=C1N[C@@H]2CCN(C(=O)c3ccccc3)[C@@H]2C(=O)N1Cc1ccccc1`, the “Percent Effect” value is listed as -7.073%. Consider `NC(=O)C1CN(C(=O)Nc2ccccc2-c2cccs2)CCO1` (centres undefined), for which the “Percent Effect” value is on record as -5.73%. Regarding `Cc1nsc(NC(=O)NC2CCCOC2)n1` (centres undefined), the “Percent Effect” value is given as -39.42%. The figure for `CC(O)CN1CCN(Cc2cccc(C#N)c2)CC1` (centres undefined) is -5.978%; for `COCC(=O)N1CCC2(CCCN(Cc3cnn(C)c3)C2)C1` (centres undefined) it is 0.82%; for `CNC(=O)[C@@]12CCO[C@@H]1CCN(S(=O)(=O)c1ccccc1C)C2` it is -56.15%. Consider `O=C(O)C(F)(F)F.O=C(O)C(F)(F)F.c1cncc(COCc2n[nH]c3c2CN(Cc2ccco2)C3)c1`, for which the “Percent Effect” value was determined as 1.979%.

In the case of `CS(=O)(=O)CCC(=O)N(CCc1cccc(F)c1)C1CC1`, the “Percent Effect” value worked out at 102.1%.

In the case of `O=C(O)C(F)(F)F.c1cnc(N2CC3(CCN(CC4CCOC4)CC3)c3ccccc32)nc1` (centres undefined), the “Percent Effect” value stood at -15.18%. The value for `N#CCCN(CC1CCCO1)C(=O)c1ccc(C#N)cc1` (centres undefined) was 122.3%. The figure for `Cc1ccc(CNC(C)c2cc(F)ccc2N2CCN(C)CC2)o1` (centres undefined) is -9.069%. On to `CC(C)N1CCOC(CC(=O)N2CCCN(Cc3cccs3)CC2)C1` (centres undefined), for which the “Percent Effect” value was determined as 115.9%. Turning to `Cc1cc(NCC(=O)N(C)C)c(C(N)=O)cc1F`, the “Percent Effect” value is listed as 4.75%.

`Cc1cccnc1CN1CCN(C[C@]2(O)CCCN3CCCC[C@@H]32)CC1`: the “Percent Effect” value was 4.951%. The value for `CCn1c(Cn2cncn2)nnc1C1CCN(Cc2ccc(C)o2)CC1` was -1.569%. Consider `CN(Cc1ccco1)Cc1ccccc1CNC(=O)c1csnn1`, for which the “Percent Effect” value was -8.686%.

As for `COc1ncnc2c1CCN(Cc1cccs1)CC2.O=C(O)C(F)(F)F`, the “Percent Effect” value is -7.322%. The figure for `OCC(CO)Nc1ccc2c(Cl)ccc(Cl)c2n1` is 1.659%; for `CC(=O)NCCNC(=O)c1sc(-c2ccc(Cl)s2)nc1C` it is -4.935%; for `Cc1ccc(S(C)(=O)=O)cc1C(=O)NS(C)(=O)=O` it is -9.422%. Take `O=C(CCn1cccn1)N1CC[C@@H](c2ccc3ccccc3c2)[C@H](O)C1`: the “Percent Effect” value is 28.28%.

Consider `CC(C)[C@@H]1CN(Cc2ccccn2)C[C@H]1NS(=O)(=O)N(C)C`, for which the “Percent Effect” value is on record as -0.7917%. `Cc1cc(=O)c(C(=O)Nc2cccc(CCN3CCCC3)c2)c[nH]1`: the “Percent Effect” value worked out at -5.108%.

As for `CCn1ccnc1CN1CCN(CCOc2ccccc2OC)CC1`, the “Percent Effect” value is 1.541%.

Turning to `CN(Cc1ccco1)Cc1ccccc1CNC(=O)c1c[nH]nn1`, the “Percent Effect” value is reported as 2.895%.

Regarding `CCc1ncc(C(=O)N2CCCOC(Cn3cccn3)C2)cn1` (centres undefined), the “Percent Effect” value is 5.482%. For the molecule `COc1c(CNC2CCCOc3ccccc32)c(C)nn1C` (centres undefined), the “Percent Effect” value is on record as -2.484%. Take `Cc1c[nH]nc1C1CCN(C(=O)C2CCOCC2)C1` (centres undefined): the “Percent Effect” value is recorded as 146.2%.

Consider `COc1cc(NC2CCCN(c3ncccc3C#N)C2)cc(OC)c1` (centres undefined), for which the “Percent Effect” value came to 118.7%.

`Cn1cc(CN(C(=O)c2ccc3ncsc3c2)C2CC2)cn1`: the “Percent Effect” value is given as 77%. As for `Cc1c(C(=O)N2CC(O)C2)nnn1-c1cccc2cnccc12`, the “Percent Effect” value is -2.34%.
